# RORgamma inh – qHTS for inhibitors of ROR gamma transcriptional activity | Potency, µM (titrated, usually from 53.6 µM), for the others: top-dose activity change, negative = inhibition, most hits filed as inhibitors | Drosophila S2 Gal4-RORgamma UAS-luciferase reporter, 20 h | hit rate 5.4% among 310,000 | Nuclear receptor ROR-gamma (Mus musculus), P51450; note: potency is the fitted concentration of half-maximal effect; % is set by controls: 0 for no effect and ±100 for the full control effect; nearly all actives have a fitted effect of over 60% in size
# Target sequence (P51450 whole entry, looked up, the tested form may be a part): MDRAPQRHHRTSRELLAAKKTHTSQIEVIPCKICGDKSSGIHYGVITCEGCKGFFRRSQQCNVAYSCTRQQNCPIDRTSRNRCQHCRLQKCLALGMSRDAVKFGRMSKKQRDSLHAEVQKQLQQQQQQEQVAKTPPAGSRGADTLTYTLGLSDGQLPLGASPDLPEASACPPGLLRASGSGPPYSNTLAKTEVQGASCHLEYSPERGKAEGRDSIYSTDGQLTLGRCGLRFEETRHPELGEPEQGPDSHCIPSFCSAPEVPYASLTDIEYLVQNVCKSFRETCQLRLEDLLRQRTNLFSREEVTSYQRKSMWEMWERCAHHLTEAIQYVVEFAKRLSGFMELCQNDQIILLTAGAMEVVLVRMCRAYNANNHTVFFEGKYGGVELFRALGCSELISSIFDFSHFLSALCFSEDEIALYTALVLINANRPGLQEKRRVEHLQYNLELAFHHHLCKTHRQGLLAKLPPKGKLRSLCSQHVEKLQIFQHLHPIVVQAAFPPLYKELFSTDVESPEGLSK
#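 In this cell-based reporter format, copper sulfate (700 uM final) drives Gal4–ROR gamma fusion expression from a metallothionein promoter in Drosophila Schneider cells; compounds preincubated 1 hr, reporter read after 20 hr at ambient temperature.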
# SW480 rereplic – A quantitative high throughput screen for small molecules that induce DNA re-replication in SW480 colon adenocarcinoma cells | SW480 DNA re-replication, Hoechst DNA content imaging, 48 h | Potency, µM (series often up to 46.1 µM), without a hit: at the highest dose re-replication activation, usual class: activators | hit rate 1.8% among 340,000 | AID 624297, 2012; note: potency is the fitted concentration of half-maximal effect; % of control where 0% means no effect; nearly all actives have a fitted effect of over 55% in size
#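 First, 250 cells per well were seeded. Next, compound or vehicle (23 nL) was pinned in, plates sat 48 hr at 37 C. Finally Hoechst was added for 40 min before fluorescence scanning.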
# Gal4-VP16 FLuc – VP16 counterscreen qHTS for inhibitors of ROR gamma transcriptional activity | hit rate 3.5% among 310,000 | Potency, µM (series often up to 53.6 µM), without a hit: at the highest dose activity, negative = inhibition, actives largely listed as inhibitors | Drosophila S2 Gal4-VP16 UAS-luciferase, luminescence, 20 h;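 note: Gal4-VP16 expression switched on by copper sulfate through the metallothionein promoter; potency is the fitted concentration of half-maximal effect; % is set by controls: 0 for no effect and ±100 for the full control effect; nearly all actives have a fitted effect of over 50% in size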
# BCR signal inh – qHTS Assay to Find Inhibitors of Chronic Active B-Cell Receptor Signaling. hit rate 0.05% among 340,000. ABC-DLBCL IkBa-CBG/CBR reporter, luminescence ratio, 4 h. Potency, µM (doses to about 46.1 µM), for the others: at the highest dose activity change, negative = inhibition, hits mostly inhibitors. AID 493014, 2011; active = well fitted inhibition curve with a large enough effect in the signal ratio, with a control signal flat, not every such curve was filed as active; inconclusive = small, poorly fitted or top-dose-only effect, or effect the other way, or a change in a side signal; the % refers to the signal ratio;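 note: potency is the fitted concentration of half-maximal effect; plate controls were basal doxycycline-induced cells for no effect and cells given 10 µM MG132 for full effect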
#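 Compounds up to 46 uM were incubated four hours with TMD8 cells whose green CBG68 luciferase is fused to IkappaBalpha; red CBR luminescence normalised the signal, and concentration-effect curves were fitted to fusion, red and ratio data.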
# Giardia kill – Small Molecules that selectively kill Giardia lamblia: qHTS. Giardia lamblia trophozoite viability. activity change, % at 7.66 µM, hits read low. hit rate 0.15% among 340,000. AID 540267, 2011; in the data active = activity change below about -80%; inconclusive = between about -30% and that limit;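 note: parasites exposed to compound for two days anaerobically before the ATP read; % is set by controls: 0 for no effect and ±100 for the full control effect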
#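 Viability, read as ATP luminescence: trophozoites at 100 cells/well, compound added, 48 hrs anaerobic at 37 deg C, then 15-30 min room-temperature development before reading.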
# MCF10A rereplic – A quantitative high throughput screen for small molecules that induce DNA re-replication in MCF 10a normal breast cells | hit rate 2.9% among 350,000 | AID 624296, 2012 | Potency, µM (top dose mostly 46.1 µM), inactives show top-dose activity, positive = re-replication, actives largely listed as activators | MCF 10A DNA re-replication, Hoechst nuclear intensity, 48 h; note: potency is the fitted concentration of half-maximal effect; % of control where 0% means no effect; nearly all actives have a fitted effect of over 50% in size
# The depositor's hits bear a star; ? = inconclusive; / = no result given; [ ] = another dose, or the depositor's remark. Sampled rows, rich in hits. Any-hit rate of the full collection: about 8.3%. Unless noted, calls come from the whole dose curve; as a rule, active = well fitted curve in the direction sought with a large enough effect; inconclusive = small, poorly fitted or top-dose-only effect, or another doubt; inactive = no such curve, though single readings can be large; an effect the other way counts as inactive or inconclusive.
SMILES,RORgamma inh,SW480 rereplic,Gal4-VP16 FLuc,BCR signal inh,Giardia kill,MCF10A rereplic
O=C(/C=C/c1ccco1)NCc1ccccn1,4.5µM*,-1%,2%,-8%,5,1%
CN1C(C(=O)Nc2ccccn2)C(=O)c2sc(Cl)cc2S1(=O)=O (centres undefined),1%[10 µM],-10%,-5%,/,/,-3%
CNC(=S)NNC(=O)CNc1ccc(C)c(Cl)c1,5.6µM*,4%,13µM*,-3%,30,-8%
O=S(=O)(c1ccc2c(c1)CCCC2)N1CCN(c2nc(-c3ccccc3)nc3ccccc23)CC1,/,/,/,/,-8,/
Cc1ccc(C(=O)NCCCc2ccccc2)c(C)c1,?,-18%,?,-8%,?,-6%
O=C(CN(c1cccc(C(F)(F)F)c1)S(=O)(=O)c1ccc(Cl)c([N+](=O)[O-])c1)NCc1ccccc1Cl,-13%,?,?,?,-1,4.6µM*
Cc1cc(C)n(CCc2nc(-c3cc4ccccc4o3)cs2)n1,?,1%,-30%,7%,-4,20%
O=C(NC(=S)NCCN1CCOCC1)c1ccc(Cl)cc1Cl,4µM*,-1%,?,-2%,-8,1%
CN(c1ccccc1)S(=O)(=O)c1ccc(C(=O)Nc2nnc(C3=COCCO3)o2)cc1,1.1µM*,5%,4.5µM*,?,32,8%
COc1cc(Br)c(-c2sc(Nc3ccccc3)n[n+]2-c2ccc(F)cc2)cc1OC,6.3µM*,2%,-20%,?,17,-6%
COc1ccc(-c2cc(C(=O)N3CCN(c4ccccn4)CC3)c3ccccc3n2)cc1,24%,21µM*,-17%,8%,?,?
Clc1ccc(C2C3=C(Nc4ncnn42)c2ccccc2CC3)cc1 (centres undefined),14µM*,/,?,1%,/,/
COc1ccc(C(C[N+](=O)[O-])C2(c3ccc(OC)c(OC)c3)C(=O)c3ccccc3C2=O)cc1 (centres undefined),?,3.3µM*,18µM*,-5%,-26,?
O=C(Nc1ccc(Cl)c(S(=O)(=O)N2CCOCC2)c1)c1ccc(OCC2CCCO2)cc1 (centres undefined),-12%,-18%,?,?,-8,18µM*
O=C1/C(=C/c2ccc(F)cc2)SC(=S)N1Nc1ncc(C(F)(F)F)cc1Cl,-1%,?,-7%,?,-11,3.7µM*
Cc1nnsc1C(=O)NC1CCCc2c1cnn2-c1ccc(F)cc1F (centres undefined),?,0%,7.1µM*,-1%,-24,18%
CCOC(=O)c1ccc(NC(=S)Nc2ccccn2)cc1,3.2µM*,?,-5%[0.365 µM],?,18,0%
CC(OC(=O)Cc1ccccc1[N+](=O)[O-])C(=O)Nc1ccc(Cl)cn1 (centres undefined),/,-37%,/,?,4,-22%
CCOc1cc(CNn2cn[nH]c2=S)cc(Cl)c1OCc1ccccc1F,7.9µM*,?,6.3µM*,-10%,-11,27%
Cc1ccc(CNc2oc(COc3ccccc3Cl)nc2C#N)cc1,25%,12µM*,-6%,-2%,-4,4.1µM*
CC1(C)CC(=O)C(C=Nc2ccc(O)c(N=CC3=C(O)CC(C)(C)CC3=O)c2)=C(O)C1,-14%,-6%,-1%,0%,-23,-2%
O=C(O)c1ccc(NC2=C(N3CCOCC3)C(=O)c3ccccc3C2=O)cc1,14%,/,1%,?,14,4%
Cc1ccc(NC(=O)Cc2ccc(Cl)cc2)cc1S(=O)(=O)N1CCCCCC1,/,-30%,/,-3%,9,12%
O=C1CNC(=S)N1c1nc(-c2ccccc2)cs1,3.2µM*,-3%,?,-10%,21,-4%
CCOc1ccc(Nc2oc(-c3ccco3)nc2C#N)cc1,22%[10 µM],-2%,-4%,?,-10,?
SMILES,RORgamma inh,SW480 rereplic,Gal4-VP16 FLuc,BCR signal inh,Giardia kill,MCF10A rereplic
Cc1ccc[n+](CC(=O)/C=C2\N(C)c3ccccc3C2(C)C)c1,?,1%,-13%,-1%,2,20%
O=C(N/N=C/c1cccc(Oc2ccccc2)c1)c1cccc(O)c1,20%,?,0%,?,-4,?
Cc1ccc(S(=O)(=O)Nc2ccc(-c3nc4ccc(C)cc4s3)cc2)cc1,/,?,/,5%,1,23µM*
COc1cccc(C2(O)CC(C(F)(F)F)=NN2C(=O)c2ccccn2)c1 (centres undefined),1.6µM*,-29%,6.3µM*,?,-12,-2%
CCc1ccc2nc(/N=C(\N)NC(=O)c3ccccc3)nc(C)c2c1,-2%,1%,5%,?,18,12%
CCCNS(=O)(=O)c1ccc(CCC(=O)Nc2cc(Cl)ccc2Oc2ccccc2)cc1,?,5%,3%,-9%,10,8.2µM*
COc1ccc(-c2cc(C(=O)N/N=C/c3ccc4c(c3)OCO4)c3ccccc3n2)c(OC)c1,-17%,?,-2%,8%,3,?
O=c1c2sc(-c3ccccc3)cc2nc2n1CCCCC2,-3%,-1%,-15%,?,-6,?
Cc1ccc(NC(=S)N/N=C2/CCCCc3ccccc32)cc1,3.5µM*,-14%,-24%,8%,-1,?
Cc1ccc(NC(=O)CN(C)C(=O)COC(=O)CNS(=O)(=O)c2ccc(Br)cc2Cl)cc1,3%,2%,-8%,19%,-23,-1%
O=c1c2ccccc2[nH]c2ccccc12,?,18µM*,20µM*,9%,7,122%
COc1ccc(C2Nc3ccc4ccccc4c3-c3c2c(=O)oc2ccccc32)cc1 (centres undefined),?,/,1%,-4%,/,/
S=c1[nH]nc(COc2ccc3c(c2)OCO3)n1-c1ccccc1,3.5µM*,-3%,11µM*,?,-12,1%
COc1ccc(-n2c(=S)[nH]c3ccccc32)cc1,4.5µM*,1%,20µM*,-13%,1,1%
COC(=O)c1cc(C(=O)c2ccc(Cl)cc2)n2c(=O)/c(=C\N(C)C)sc12,14%,2%,8%,-3%,-3,?
CCCNC(=O)C1CC(=O)N(c2ccc(OCc3ccc(F)cc3)cc2)C1 (centres undefined),-2%,-67%,-3%,0%,11,0.65µM*
O=C(CCS(=O)(=O)c1ccccc1)Nc1nc2cc3c(cc2s1)OCO3,7%,?,?,?,-9,?
COc1ccc(/C=N/NC(=O)CSCC(=O)Nc2ccccc2)cc1OC,15%,-2%,-5%,-21%,-4,-5%

# Screening data from PubChem.
